Source: PubChem BioAssay AID1159580 (chemical genetic matrix, 2015)
Among all 5,500 compounds or so, about 2,000 (36%) were called active. Inconclusive results (about 18%) are left out. The list shows a part of the results. A number with no mark means an inactive call. Rule as the data show it: active = normalized growth mostly below about 0.91 (no sharp cut-off); inconclusive = no clear call, values can overlap the other calls; inactive = mostly above about 0.92.

Assay: chemical genetic growth profiling, strain panel (AID 1159580);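 also: tested at 20 µM; growth read once vehicle control cultures reached saturation at 30 °C; 1 = growth at the plate median or of vehicle wells; lower values mean less growth of the strain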
Conditions: growth OD

CCCCOC(=O)c1ccc(N)cc1
normalized growth (S. cerevisiae deletion strains, locus YJR075W, strain HOC1, active compounds read low): 0.888
normalized growth (S. cerevisiae deletion strains, locus YKL009W, strain mrt4, active compounds read low): 0.946
normalized growth (S. cerevisiae deletion strains, locus YKL068W, active compounds read low): 0.962
normalized growth (S. cerevisiae deletion strains, locus YKL085W, strain MDH1 (second series), active compounds read low): 0.961
normalized growth (S. cerevisiae deletion strains, locus YKL085W, strain MDH1, active compounds read low): 0.961
normalized growth (S. cerevisiae deletion strains, locus YKL160W, strain elf1, active compounds read low): 0.875 (active)
normalized growth (S. cerevisiae deletion strains, locus YKL190W, strain CNB1, active compounds read low): 0.975
normalized growth (S. cerevisiae deletion strains, locus YKR001C, strain vps1, active compounds read low): 0.693 (active)
normalized growth (S. cerevisiae deletion strains, locus YKR026C, strain gcn3, active compounds read low): 0.91 (active)
normalized growth (S. cerevisiae deletion strains, locus YKR091W, strain srl3, active compounds read low): 0.907 (active)
normalized growth (S. cerevisiae deletion strains, locus YLL001W, strain dnm1, active compounds read low): 0.825 (active)
normalized growth (S. cerevisiae deletion strains, locus YLL026W, active compounds read low): 0.888 (active)
normalized growth (S. cerevisiae deletion strains, locus YLL041C, strain sdh2, active compounds read low): 0.899 (active)
normalized growth (S. cerevisiae deletion strains, locus YLR027C, strain aat2, active compounds read low): 0.878 (active)
normalized growth (S. cerevisiae deletion strains, locus YLR039C, strain RIC1, active compounds read low): 0.783
normalized growth (S. cerevisiae deletion strains, locus YLR058C, strain SHM2, active compounds read low): 0.979
normalized growth (S. cerevisiae deletion strains, locus YLR102C, strain apc9, active compounds read low): 0.955
normalized growth (S. cerevisiae deletion strains, locus YLR113W, strain HOG1, active compounds read low): 0.954
normalized growth (S. cerevisiae deletion strains, locus YLR221C, strain rsa3, active compounds read low): 0.841 (active)
normalized growth (S. cerevisiae deletion strains, locus YLR258W, strain gsy2, active compounds read low): 0.873 (active)
normalized growth (S. cerevisiae deletion strains, locus YLR262C, strain YPT6 (second series), active compounds read low): 0.433 (active)
normalized growth (S. cerevisiae deletion strains, locus YLR262C, strain YPT6, active compounds read low): 0.775
normalized growth (S. cerevisiae deletion strains, locus YLR268W, strain sec22, active compounds read low): 0.86 (active)
normalized growth (S. cerevisiae deletion strains, locus YLR320W, strain mms22, active compounds read low): 0.635 (active)
normalized growth (S. cerevisiae deletion strains, locus YLR330W, strain CHS5, active compounds read low): 0.947
normalized growth (S. cerevisiae deletion strains, locus YLR342W, strain FKS1 (second series), active compounds read low): 0.661 (active)
normalized growth (S. cerevisiae deletion strains, locus YLR342W, strain FKS1, active compounds read low): 0.605 (active)
normalized growth (S. cerevisiae deletion strains, locus YLR357W, strain rsc2, active compounds read low): 0.942
normalized growth (S. cerevisiae deletion strains, locus YLR370C, strain arc18, active compounds read low): 0.844 (active)
normalized growth (S. cerevisiae deletion strains, locus YLR371W, strain rom2, active compounds read low): 0.886 (active)
normalized growth (S. cerevisiae deletion strains, locus YLR384C, strain iki3, active compounds read low): 0.946
normalized growth (S. cerevisiae deletion strains, locus YLR418C, strain cdc73, active compounds read low): 0.765 (active)
normalized growth (S. cerevisiae deletion strains, locus YML016C, strain PPZ1, active compounds read low): 0.981
normalized growth (S. cerevisiae deletion strains, locus YML032C, strain rad52, active compounds read low): 0.905 (active)
normalized growth (S. cerevisiae deletion strains, locus YML120C, strain ndi1, active compounds read low): 0.897 (active)
normalized growth (S. cerevisiae deletion strains, locus YML124C, strain tub3, active compounds read low): 0.939
normalized growth (S. cerevisiae deletion strains, locus YMR058W, strain fet3, active compounds read low): 0.881 (active)
normalized growth (S. cerevisiae deletion strains, locus YMR078C, strain ctf18, active compounds read low): 0.933
normalized growth (S. cerevisiae deletion strains, locus YMR125W, strain sto1, active compounds read low): 0.871 (active)
normalized growth (S. cerevisiae deletion strains, locus YMR129W, active compounds read low): 0.922 (active)
normalized growth (S. cerevisiae deletion strains, locus YMR205C, strain PFK2, active compounds read low): 0.793 (active)
normalized growth (S. cerevisiae deletion strains, locus YMR223W, strain ubp8, active compounds read low): 0.902 (active)
normalized growth (S. cerevisiae deletion strains, locus YMR231W, strain pep5, active compounds read low): 0.931
normalized growth (S. cerevisiae deletion strains, locus YMR263W, strain SAP30, active compounds read low): 0.93
normalized growth (S. cerevisiae deletion strains, locus YMR307W, strain GAS1, active compounds read low): 0.319 (active)
normalized growth (S. cerevisiae deletion strains, locus YNL067W, strain RPL9B, active compounds read low): 0.907
normalized growth (S. cerevisiae deletion strains, locus YNL071W, strain lat1, active compounds read low): 0.653 (active)
normalized growth (S. cerevisiae deletion strains, locus YNL128W, strain TEP1, active compounds read low): 0.989
normalized growth (S. cerevisiae deletion strains, locus YNL153C, strain GIM3, active compounds read low): 0.939
normalized growth (S. cerevisiae deletion strains, locus YNL183C, strain NPR1, active compounds read low): 0.934
normalized growth (S. cerevisiae deletion strains, locus YNL209W, strain ssb2, active compounds read low): 0.927 (active)
normalized growth (S. cerevisiae deletion strains, locus YNL233W, strain BNI4, active compounds read low): 0.86 (active)
normalized growth (S. cerevisiae deletion strains, locus YNL248C, strain rpa49, active compounds read low): 0.904
normalized growth (S. cerevisiae deletion strains, locus YNL250W, strain rad50, active compounds read low): 0.934
normalized growth (S. cerevisiae deletion strains, locus YNL271C, strain bni1, active compounds read low): 0.938
normalized growth (S. cerevisiae deletion strains, locus YNL298W, strain CLA4, active compounds read low): 0.939
normalized growth (S. cerevisiae deletion strains, locus YNL307C, strain MCK1, active compounds read low): 0.868 (active)
normalized growth (S. cerevisiae deletion strains, locus YNL322C, strain KRE1 (second series), active compounds read low): 0.91
normalized growth (S. cerevisiae deletion strains, locus YNL322C, strain KRE1, active compounds read low): 0.987
normalized growth (S. cerevisiae deletion strains, locus YNR049C, strain mso1, active compounds read low): 0.905 (active)
normalized growth (S. cerevisiae deletion strains, locus YNR052C, strain pop2, active compounds read low): 0.949
normalized growth (S. cerevisiae deletion strains, locus YOL006C, strain TOP1, active compounds read low): 0.64
normalized growth (S. cerevisiae deletion strains, locus YOL012C, strain htz1): 0.742
normalized growth (S. cerevisiae deletion strains, locus YOL147C, strain pex11, active compounds read low): 0.937
normalized growth (S. cerevisiae deletion strains, locus YOR001W, strain rrp6, active compounds read low): 0.853 (active)
normalized growth (S. cerevisiae deletion strains, locus YOR061W, strain CKA2, active compounds read low): 0.986
normalized growth (S. cerevisiae deletion strains, locus YOR069W, strain VPS5, active compounds read low): 0.987
normalized growth (S. cerevisiae deletion strains, locus YOR070C, strain gyp1, active compounds read low): 0.9 (active)
normalized growth (S. cerevisiae deletion strains, locus YOR080W, strain dia2, active compounds read low): 0.95
normalized growth (S. cerevisiae deletion strains, locus YOR083W, strain WHI5, active compounds read low): 0.862 (active)
normalized growth (S. cerevisiae deletion strains, locus YOR106W, strain vam3, active compounds read low): 0.771 (active)
normalized growth (S. cerevisiae deletion strains, locus YOR136W, strain idh2, active compounds read low): 0.956
normalized growth (S. cerevisiae deletion strains, locus YOR144C, strain elg1, active compounds read low): 0.961
normalized growth (S. cerevisiae deletion strains, locus YOR184W, strain ser1, active compounds read low): 0.817 (active)
normalized growth (S. cerevisiae deletion strains, locus YOR231W, strain MKK1, active compounds read low): 0.987
normalized growth (S. cerevisiae deletion strains, locus YOR265W, strain rbl2, active compounds read low): 0.902 (active)
normalized growth (S. cerevisiae deletion strains, locus YOR270C, strain vph1, active compounds read low): 0.489 (active)
normalized growth (S. cerevisiae deletion strains, locus YOR290C, strain snf2, active compounds read low): 0.867
normalized growth (S. cerevisiae deletion strains, locus YOR316C, strain cot1, active compounds read low): 0.955
normalized growth (S. cerevisiae deletion strains, locus YPL051W, strain arl3, active compounds read low): 0.725 (active)
normalized growth (S. cerevisiae deletion strains, locus YPL055C, strain LGE1, active compounds read low): 0.889
normalized growth (S. cerevisiae deletion strains, locus YPL078C, strain atp4, active compounds read low): 0.795 (active)
normalized growth (S. cerevisiae deletion strains, locus YPL106C, strain sse1, active compounds read low): 0.792 (active)
normalized growth (S. cerevisiae deletion strains, locus YPL240C, strain hsp82, active compounds read low): 0.914 (active)
normalized growth (S. cerevisiae deletion strains, locus YPL241C, strain CIN2, active compounds read low): 0.98
normalized growth (S. cerevisiae deletion strains, locus YPL256C, strain CLN2, active compounds read low): 0.967
normalized growth (S. cerevisiae deletion strains, locus YPR119W, strain clb2, active compounds read low): 0.949
normalized growth (S. cerevisiae deletion strains, locus YPR141C, strain kar3, active compounds read low): 0.933
normalized growth (S. cerevisiae deletion strains, locus YPR163C, strain tif3, active compounds read low): 0.946
normalized growth (S. cerevisiae deletion strains, locus YPR167C, strain met16, active compounds read low): 0.96
normalized growth (S. cerevisiae deletion strains, strain wtn01, active compounds read low): 0.871 (active)
normalized growth (S. cerevisiae strains, strain wild type, active compounds read low): 0.949
